Results published in PubChem BioAssay (NCATS).
Inconclusive results are not listed. The source made the active and inactive calls. Unless noted, the call rests on the fitted dose curve.

Key:
[1] = target: Estrogen receptor (Homo sapiens) (UniProt P03372); experiment: qHTS assay for small molecule antagonists of estrogen receptor alpha signaling (AID 588513; active means well fitted curve in the direction sought with a large enough effect in the signal ratio, with a control signal flat, not every such curve was filed as active; the % refers to the signal ratio; further: on the % scale 0 is the no-effect control and ±100 the full control effect); conditions: ER-alpha-UAS-bla HEK293, beta-lactamase ratio, antagonist mode; series mostly up to 76.9 µM
Procedure, shortened: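 Beta-lactamase reporter, antagonist mode, HEK 293 GripTite cells; 0.5nM E2 stimulus, 18 h, 37 C; CCF4 dye 2 h RT; fluorescence. IC50 and efficacy from Hill fits, normalized to E2 and DMSO.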

[2] = qHTS assay for small molecule antagonists of peroxisome proliferator-activated receptor delta signaling (AID 588535); conditions: HEK293T PPARd-UAS-bla, beta-lactamase FRET ratio, 18 h; 460 nm channel;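 further: cells co-treated with a PPAR-delta agonist as stimulator during compound exposure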
Procedure, shortened: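 Titrations were run on PPAR-delta-UAS-bla HEK293T cells in charcoal/dextran-stripped serum, incubated 18 h at 37 C. CCF4 fluorescence (460/530 nm) after 2 h RT; Hill equation yields IC50 and maximal response.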

[3] = target: Vitamin D3 receptor (Homo sapiens) (UniProt P11473); experiment: qHTS assay for small molecule antagonists of vitamin D receptor signaling (AID 588541); conditions: HEK293T VDR-UAS-bla, beta-lactamase ratio, antagonist mode; series mostly up to 76.7 µM;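 further: receptor activated by calcitriol during compound treatment; on the % scale 0 is the no-effect control and ±100 the full control effect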
Procedure, shortened: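 Antagonist-mode beta-lactamase reporter assay: HEK293T VDR-UAS-bla cells were exposed to titrated compound alongside 1-alpha,25-dihydroxyvitamin D3 at 3 nM final for 16 h. Values were normalized to the 50 nM agonist control and DMSO basal, with IC50 and efficacy from Hill equation fits.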

[4] = target: Vitamin D3 receptor (Homo sapiens) (UniProt P11473); experiment: qHTS assay for small molecule agonists of vitamin D receptor signaling (AID 588543); conditions: HEK293T VDR-UAS-bla, beta-lactamase ratio, 16 h; series mostly up to 76.8 µM;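 further: 0% = DMSO basal and 100% = reference agonist control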
Procedure, shortened: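 β-lactamase reporter, VDR-UAS-bla HEK293T, agonist mode. Cells plated 5 h at 37 °C, compound titration 16 h at 37 °C, CCF4 dye 2 h RT, ratio 460/530 nm. Hill fit → EC50, efficacy vs 50 nM 1α,25-(OH)2D3.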

[5] = qHTS assay for small molecule agonists of retinoid X receptor alpha signaling (AID 588544); conditions: HEK293T RXRa-UAS-bla, beta-lactamase reporter, 18 h; 530 nm emission;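 on activation: 0% = DMSO basal wells and 100% = reference agonist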
[6] = target: Retinoic acid receptor RXR-alpha (Homo sapiens) (UniProt P19793); experiment: as above; conditions: HEK293T RXRa-UAS-bla, beta-lactamase reporter, 18 h; series mostly up to 76.7 µM
[7] = target: Thyroid hormone receptor beta (Homo sapiens) (UniProt P10828); experiment: qHTS assay for small molecule agonists of thyroid hormone receptor beta signaling (AID 588545); conditions: TR-UAS-bla GripTite HEK 293, beta-lactamase ratio, agonist mode, 18 h; series mostly up to 76.7 µM
Procedure, shortened: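 Cells (2500/well) were seeded, incubated 4 hrs at 37 C, dosed with a compound series, incubated 18 hrs, loaded with CCF4 dye for 2 hrs at RT, then read for fluorescence. Data were scaled between DMSO (0%) and 10 nM T3 (100%).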

[8] = qHTS assay for small molecule antagonists of retinoid X receptor alpha signaling (AID 588546; active means well fitted inhibition curve with a large enough effect in the signal ratio, with a control signal flat, not every such curve was filed as active; the % refers to the signal ratio;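 further: cells stimulated with 9-cis-retinoic acid as agonist; on the % scale 0 is the no-effect control and ±100 the full control effect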); conditions: HEK293T RXRa-UAS-bla, beta-lactamase ratio, antagonist mode; measured here: W530 green channel, cytotoxicity proxy
Procedure, shortened: (§1)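 Beta-lactamase reporter inhibition, read as CCF4 fluorescence ratio (ex 405, em 460/530 nm) after 2 h at RT. HEK293T UAS-bla cells, 2500/well, were stimulated with 9-cis-RA at 500 or 100 nM final alongside test compound for 18 h at 37 C.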

[9] = target: Retinoic acid receptor RXR-alpha (Homo sapiens) (UniProt P19793); experiment: as above; conditions: HEK293T RXRa-UAS-bla, beta-lactamase ratio, antagonist mode
Procedure, shortened: as §1

[10] = target: Thyroid hormone receptor beta (Homo sapiens) (UniProt P10828); experiment: qHTS assay for small molecule antagonists of thyroid hormone receptor beta signaling (AID 588547; active means well fitted inhibition curve with a large enough effect in the signal ratio, with a control signal flat, not every such curve was filed as active; the % refers to the signal ratio;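 further: cells stimulated with 0.4 nM T3 agonist during compound exposure; on the % scale 0 is the no-effect control and ±100 the full control effect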); conditions: TR-UAS-bla HEK293, beta-lactamase ratio, antagonist mode, 18 h
Procedure, shortened: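 Inhibition of T3-driven (0.4nM final) beta-lactamase reporter activity was measured over 0.59 nM to 92 uM compound after 18 h at 37 C. The cells were GripTite HEK293 TR-UAS-bla in charcoal/dextran-stripped serum, with CCF4 ratio read-out and IC50 from Hill fits.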

[11] = qHTS assay for environmental chemicals that activate the Aryl hydrocarbon Receptor (AhR) signaling pathway (AID 651777; active means well fitted curve in the direction sought with a large enough effect; an effect the other way counts as inactive or inconclusive; further: % of control where 0% means no effect; nearly all actives have a fitted effect of over 15% in size); conditions: 1A2-DRE human hepatoma cells, luciferase, 24 h; activation: stronger effect = higher value
Procedure, shortened: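 Quantitative HTS in stably transfected human liver-derived cells whose luciferase gene sits downstream of the CYP1A2 promoter and dioxin response element. After 24 hr exposure at 37 C, One-Glo luminescence was measured.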

[12] = target: Peroxisome proliferator-activated receptor alpha (Homo sapiens) (UniProt Q07869); experiment: qHTS assay for small molecule agonists of the peroxisome proliferator-activated receptor alpha (PPARalpha) signaling pathway (AID 651778; active means well fitted curve in the direction sought with a large enough effect; an effect the other way counts as inactive or inconclusive; further: % of control where 0% means no effect); conditions: PathHunter PPARalpha complementation, chemiluminescence, 6 h; max response: stronger effect = higher value
Procedure, shortened: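 Chemiluminescence from complemented enzyme reported PPARalpha activation in cells after 6 hr of compound treatment at 37 C. The detection reagent was incubated for 60 min at room temperature, and compounds were scored as agonists.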

[13] = qHTS assay for small molecule agonists of the antioxidant response element (ARE) signaling pathway measured by Nrf2-dependant transcriptional activity (AID 720636; active means well fitted curve in the direction sought with a large enough effect in the repeat runs; an effect the other way counts as inactive or inconclusive; further: % of control where 0% means no effect); conditions: ARE-luc HepG2, Nrf2 luciferase reporter, 16 h; series mostly up to 92.4 µM
Procedure, shortened: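 Quantitative HTS format in HepG2 cells stably expressing an ARE-luciferase reporter; 16 hr compound treatment at 37 C, luciferase signal detected with ONE-Glo.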

[14] = qHTS assay for small molecule agonists of the antioxidant response element (ARE) signaling pathway measured by Nrf2-dependant transcriptional activity - cell viability counter screen (AID 720653; active means well fitted curve in the direction sought with a large enough effect in the repeat runs; an effect the other way counts as inactive or inconclusive; further: on the % scale 0 is the no-effect control and ±100 the full control effect); conditions: ARE-bla HepG2 viability, CellTiter-Glo ATP luminescence, 16 h; max response: stronger effect = lower value
Procedure, shortened: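 Cytotoxicity counter screen: intracellular ATP quantified by CellTiter-Glo luminescence in the same ARE-bla HepG2 plates, after 16 h compound exposure and a 2 h beta-lactamase substrate step.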

[15] = qHTS assay for cell viability of the p53RE-bla HCT-116 cell line (AID 743292; active means well fitted curve in the direction sought with a large enough effect; an effect the other way counts as inactive or inconclusive; further: on the % scale 0 is the no-effect control and ±100 the full control effect; nearly all actives have a fitted effect of over 55% in size); conditions: p53RE-bla HCT-116 viability, ATP luminescence, 16 h; series mostly up to 95 µM
Procedure, shortened: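 Viability of compound-treated p53RE-bla HCT-116 cells is taken from ATP-dependent luciferase luminescence. Treatment lasts 16 h at 37 C after a 5 h settling period; detection follows 30 min at room temperature.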

[16] = target: Nuclear receptor subfamily 1 group I member 2 (Rattus norvegicus) (UniProt Q9R1A7); experiment: qHTS assay for small molecule activators of the rat pregnane X receptor (rPXR) signaling pathway (AID 651751; call rule not given here; further: 0% is about no effect); conditions: rPXR reporter cells, luciferase (One-Glo), 24 h
[17] = qHTS assay for small molecule activators of the human pregnane X receptor (PXR) signaling pathway (AID 720659; call rule not given here; further: 0% is about no effect); conditions: DPX-2 HepG2 CYP3A4-luciferase, 24 h; series mostly up to 92.3 µM
[18] = target: Estrogen receptor (Homo sapiens) (UniProt P03372); experiment: qHTS assay for small molecule agonists of estrogen receptor alpha signaling (AID 588514); conditions: ER-alpha-UAS-bla HEK293, beta-lactamase ratio, 18 h; series mostly up to 76.8 µM;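 further: 0% = vehicle only and 100% = reference agonist; nearly all actives have a fitted effect of over 70% in size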
Procedure, shortened: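 Efficacy is expressed against 20 nM 17-beta-estradiol (100%) and DMSO basal (0%); EC50 from Hill equation. Assay: beta-lactamase reporter in ER-alpha-UAS-bla HEK 293 cells, 18 h compound incubation, CCF4 detection.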

[19] = qHTS assay for small molecule activators of the nuclear factor-kappa B (NF-kB) signaling pathway (AID 651749; active means well fitted activation curve with a large enough effect in the signal ratio; the % refers to the signal ratio; further: % of control where 0% means no effect); conditions: NF-kB-bla ME-180 cells, beta-lactamase FRET ratio, 16 h; activation: stronger effect = higher value
Procedure, shortened: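 Activation measured after 16 hr compound treatment at 37C, 5% CO2, of 2,000 ME-180 cells/well stably expressing an NF-kB response element–driven beta-lactamase reporter, via FRET-disruption fluorescence.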

[20] = qHTS assay for cell viability of HEK293 cells (AID 743288; active means well fitted curve in the direction sought with a large enough effect; an effect the other way counts as inactive or inconclusive; further: on the % scale 0 is the no-effect control and ±100 the full control effect; nearly all actives have a fitted effect of over 50% in size); conditions: ATP luminescence (CellTiter-Glo), 18 h; max response: stronger effect = lower value
Procedure, shortened: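 ATP luminescence (CellTiter-Glo) reports metabolically competent cell number after parental HEK293 cells, 2,000/well, were treated with DMSO-dissolved compounds for 18 h at 37 C; reagent incubation 30 min, room temperature.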

Chain of Retinoic acid receptor RXR-alpha (Homo sapiens) (P19793 whole entry, looked up): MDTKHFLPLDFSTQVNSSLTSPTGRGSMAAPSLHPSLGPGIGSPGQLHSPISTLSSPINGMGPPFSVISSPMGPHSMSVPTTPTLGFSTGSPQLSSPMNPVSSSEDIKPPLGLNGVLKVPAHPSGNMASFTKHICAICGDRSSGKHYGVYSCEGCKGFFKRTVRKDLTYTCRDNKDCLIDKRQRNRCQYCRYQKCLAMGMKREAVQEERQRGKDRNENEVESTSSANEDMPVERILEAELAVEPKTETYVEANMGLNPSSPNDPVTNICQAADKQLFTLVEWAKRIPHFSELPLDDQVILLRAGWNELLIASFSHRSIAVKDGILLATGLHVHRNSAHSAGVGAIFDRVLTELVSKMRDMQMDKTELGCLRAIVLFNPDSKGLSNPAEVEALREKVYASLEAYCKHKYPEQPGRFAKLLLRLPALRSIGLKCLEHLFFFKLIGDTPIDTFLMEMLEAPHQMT
Chain of Nuclear receptor subfamily 1 group I member 2 (Rattus norvegicus) (Q9R1A7 whole entry, looked up): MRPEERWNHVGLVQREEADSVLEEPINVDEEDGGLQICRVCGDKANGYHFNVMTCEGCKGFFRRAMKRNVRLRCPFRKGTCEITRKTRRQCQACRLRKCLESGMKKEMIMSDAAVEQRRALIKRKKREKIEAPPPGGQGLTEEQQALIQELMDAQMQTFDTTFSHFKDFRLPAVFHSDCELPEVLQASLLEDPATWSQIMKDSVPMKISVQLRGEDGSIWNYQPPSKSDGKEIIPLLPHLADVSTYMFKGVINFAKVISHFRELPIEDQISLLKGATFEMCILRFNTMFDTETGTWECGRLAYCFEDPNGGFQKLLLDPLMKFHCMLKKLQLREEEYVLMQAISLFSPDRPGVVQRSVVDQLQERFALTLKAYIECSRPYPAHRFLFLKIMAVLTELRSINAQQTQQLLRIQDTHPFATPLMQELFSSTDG
Chain of Vitamin D3 receptor (Homo sapiens) (P11473 whole entry, looked up): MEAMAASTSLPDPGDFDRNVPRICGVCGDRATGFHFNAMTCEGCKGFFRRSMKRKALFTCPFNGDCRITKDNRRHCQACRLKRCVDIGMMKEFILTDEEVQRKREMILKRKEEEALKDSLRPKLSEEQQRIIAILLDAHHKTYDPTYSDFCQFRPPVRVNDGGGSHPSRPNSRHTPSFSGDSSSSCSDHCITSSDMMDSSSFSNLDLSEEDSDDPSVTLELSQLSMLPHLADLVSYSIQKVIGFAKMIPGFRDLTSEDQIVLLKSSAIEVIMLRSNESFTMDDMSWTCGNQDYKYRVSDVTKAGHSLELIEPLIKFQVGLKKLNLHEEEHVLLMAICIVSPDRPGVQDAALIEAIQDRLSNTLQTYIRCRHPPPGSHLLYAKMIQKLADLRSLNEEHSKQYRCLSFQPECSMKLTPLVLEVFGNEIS
Chain of Peroxisome proliferator-activated receptor alpha (Homo sapiens) (Q07869 whole entry, looked up): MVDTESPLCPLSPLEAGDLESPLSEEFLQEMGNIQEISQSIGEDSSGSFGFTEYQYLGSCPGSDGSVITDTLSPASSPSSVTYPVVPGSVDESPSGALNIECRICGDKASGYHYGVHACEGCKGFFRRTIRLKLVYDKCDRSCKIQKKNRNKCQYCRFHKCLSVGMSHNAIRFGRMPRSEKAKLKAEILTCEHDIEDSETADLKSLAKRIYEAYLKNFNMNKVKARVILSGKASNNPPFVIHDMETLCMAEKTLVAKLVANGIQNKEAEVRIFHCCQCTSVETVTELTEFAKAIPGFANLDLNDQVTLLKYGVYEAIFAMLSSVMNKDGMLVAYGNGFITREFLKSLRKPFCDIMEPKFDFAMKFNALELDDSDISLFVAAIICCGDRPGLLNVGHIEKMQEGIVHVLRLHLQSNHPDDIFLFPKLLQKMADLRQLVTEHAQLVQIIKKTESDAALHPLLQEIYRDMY
Chain of Estrogen receptor (Homo sapiens) (P03372 whole entry, looked up): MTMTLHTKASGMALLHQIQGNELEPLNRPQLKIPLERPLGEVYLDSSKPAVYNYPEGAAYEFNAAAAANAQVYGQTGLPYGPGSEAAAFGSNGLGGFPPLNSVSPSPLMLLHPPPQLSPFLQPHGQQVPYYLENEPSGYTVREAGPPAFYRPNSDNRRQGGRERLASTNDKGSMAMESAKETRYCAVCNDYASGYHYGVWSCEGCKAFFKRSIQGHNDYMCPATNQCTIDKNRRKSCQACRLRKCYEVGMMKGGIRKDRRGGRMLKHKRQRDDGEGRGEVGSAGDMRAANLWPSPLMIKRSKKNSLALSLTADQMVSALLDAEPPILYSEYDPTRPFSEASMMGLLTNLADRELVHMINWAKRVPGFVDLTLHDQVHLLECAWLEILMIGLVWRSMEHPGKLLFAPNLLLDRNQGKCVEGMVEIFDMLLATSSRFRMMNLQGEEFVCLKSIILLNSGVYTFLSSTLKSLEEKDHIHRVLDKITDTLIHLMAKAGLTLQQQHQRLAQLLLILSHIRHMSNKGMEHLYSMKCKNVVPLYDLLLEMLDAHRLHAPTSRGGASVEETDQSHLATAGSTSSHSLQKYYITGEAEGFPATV
Chain of Thyroid hormone receptor beta (Homo sapiens) (P10828 whole entry, looked up): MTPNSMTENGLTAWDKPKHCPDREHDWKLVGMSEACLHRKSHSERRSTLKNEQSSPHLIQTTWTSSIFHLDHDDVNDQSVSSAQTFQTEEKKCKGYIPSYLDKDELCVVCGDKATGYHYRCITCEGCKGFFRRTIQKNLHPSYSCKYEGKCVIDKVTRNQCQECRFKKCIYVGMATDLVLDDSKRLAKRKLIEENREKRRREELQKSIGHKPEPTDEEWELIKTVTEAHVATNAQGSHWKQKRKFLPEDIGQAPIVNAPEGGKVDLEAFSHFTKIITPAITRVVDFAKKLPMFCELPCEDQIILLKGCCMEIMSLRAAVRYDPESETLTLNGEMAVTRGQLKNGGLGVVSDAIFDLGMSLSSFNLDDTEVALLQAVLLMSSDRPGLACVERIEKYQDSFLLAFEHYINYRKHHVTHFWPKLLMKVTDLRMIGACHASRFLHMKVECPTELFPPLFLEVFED

CC(=O)OC1CCC(C(C)(C)C)CC1 (stereo not drawn)
-2.86%: max response [5]
inactive: Potency [1] | Potency [3] | outcome [4] | Potency [6] | Potency [7] | max response [9] -6.71% | activity change % (negative = inhibition) [10] 5.89% | activation [11] 3.13% | max response [12] -0.283% | Potency [13] | max response [14] 0.584% | Potency [15] | max response [16] 4.95% | outcome [17]
-10.4%: max response [2]
-1.04%: max response [8]

CC(=O)OC(C)(C)C1CC=C(C)CC1 (stereo not drawn)
-21.5%: max response [2]
-9.79%: max response [5]
-19.2%: max response [8]
inactive: Potency [1] | Potency [18] | Potency [3] | outcome [4] | Potency [6] | Potency [7] | max response [9] -1.89% | activity change % (negative = inhibition) [10] -6.17% | activation [11] -2.57% | max response [12] -5.04% | Potency [13] | max response [14] -6.08% | Potency [15] | max response [16] -1.76% | outcome [17]

CCCCCCCC/C=C\CCCCCCCCCCCCC
4.69%: max response [5]
20.5%: max response [2]
-11.4%: max response [8]
inactive: Potency [18] | Potency [3] | Potency [6] | max response [9] 1.65% | activation [19] -1.6% | activation [11] -0.312% | max response [12] -1.02% | Potency [13] | max response [14] 1.5% | max response [20] -4.21% | Potency [15] | max response [16] -1.72% | outcome [17]

CC1(C)C(C=C(Cl)Cl)[C@H]1C(=O)OCc1cccc(Oc2ccccc2)c1 (stereo partly drawn)
35.5%: max response [2]
-16.1%: max response [8]
inactive: Potency [1] | Potency [3] | max response [9] -0.468% | activity change % (negative = inhibition) [10] 5.41% | max response [12] -1.89% | Potency [13] | max response [14] -12.3% | max response [20] -12.9% | Potency [15]

C[Si]1(C)N[Si](C)(C)N[Si](C)(C)N1
-6.42%: max response [5]
-13.1%: max response [8]
inactive: Potency [1] | Potency [18] | Potency [6] | Potency [7] | max response [9] -7.51% | activity change % (negative = inhibition) [10] 17.9% | activation [19] -2.89% | max response [12] -0.733% | Potency [13] | max response [14] -8.08% | max response [20] -3.76% | Potency [15] | max response [16] 1.59% | outcome [17]
